The AC50 is the midpoint of the concentration-response curve, whichever way the signal moves.

“And” between values parts separate entries of the source, which are not always exact repeats. Equal entries are not always repeated. The source made the active and inactive calls. Rule for the calls: active = hit-call score of the fitted dose curve at least 0.9, where 1 is the maximum; inactive = score below 0.9.

The record followed here is PubChem BioAssay (EPA / NIEHS).

Read-out in this assay: Interleukin 6 (IL6), IL6 (gene 3569)
In words: BSK_BT_xIL6: BioMAP Diversity Plus: BT Assay for Interleukin 6 (IL6) Biomarker Activity (AID 2284228). The conditions noted are these: primary human B cells with PBMC. The essentials: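 Human B cell/PBMC co-culture; secreted IL-6 quantified by Luminex xMAP 24 h after chemical dosing, fitted relative to DMSO. Parallel PBMC viability by Alamar Blue after 1 h pretreatment, 20 ng/mL SEB and TSST-1, 90 h incubation.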
Take `CCCCN(CCCC)C(=S)[S-].CCCCN(CCCC)C(=S)[S-].[Ni+2]`: the result was inactive.

In the case of `Cc1ccc2nc3sc(=O)sc3nc2c1`, the result was inactive.

For `CCOP(=S)(OCC)OP(=S)(OCC)OCC`, the result was inactive.

Take `Oc1cccc(-c2ccccc2)c1`: the outcome was inactive.

Turning to `CCOP(=O)(OCC)SCCSCC`, the outcome was inactive.

As to `Oc1ccc(Cc2ccc(O)cc2)cc1`, the result was inactive.

Consider `O=C1C=CC(=O)c2ccccc21`, for which the AC50 is 499 nM (active).

Regarding `O=S(=O)(c1ccc(Cl)cc1)c1cc(Cl)c(Cl)cc1Cl`, the result was inactive.

`OC(Cc1ccccc1Cl)(Cn1[nH]cnc1=S)C1(Cl)CC1` (stereo unspecified): the result was inactive.

With `COCC(=O)N(c1c(C)cccc1C)[C@H](C)C(=O)OC`, the result was inactive.

Take `O=[N+]([O-])c1cccc2ccccc12`: the outcome was inactive.

For the compound `Nc1c(Oc2ccccc2)cc(O)c2c1C(=O)c1ccccc1C2=O`, the result was inactive.

On to `Cc1ccccc1OP(=O)(Oc1ccccc1C)Oc1ccccc1C`, for which the AC50 is 20000 nM (active).

Take `O=C(O)COc1cc(Cl)c(Cl)cc1Cl`: the outcome was inactive.

For the compound `CC1(C)[C@H](C(=O)O[C@H](C#N)c2cccc(Oc3ccccc3)c2)[C@@H]1/C=C(\Cl)C(F)(F)F`, the AC50 is 17.1 µM (active) and 8.49 µM (active).

On to `Cc1cc(Cl)ccc1N`, for which the result was inactive.

Take `CCOC(=O)C(SP(=S)(OC)OC)c1ccccc1` (stereo unspecified): the result was inactive.

Consider `CCN(CC)C(=O)C(Cl)=C(C)OP(=O)(OC)OC`, for which the outcome was inactive.

For `Oc1c(Br)cc(Br)cc1Br`, the result was inactive.

In the case of `NC(=O)CCl`, the result was inactive.

Regarding `c1ccc2sc(SNC3CCCCC3)nc2c1`, the outcome was inactive.
